In PubChem BioAssay AID1159580 (chemical genetic matrix, 2015):
Screen size: about 5,500 compounds; about 2,000 (36%) were called active. Inconclusive results (about 18%) are left out. No stated cut-off is given here; in the data, active means normalized growth mostly below about 0.91 (no sharp cut-off); inconclusive means no clear call, values can overlap the other calls; inactive means mostly above about 0.92. This is one part of the list.

Test: chemical genetic growth profiling, strain panel (AID 1159580);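 further: tested at 20 µM; growth read once vehicle control cultures reached saturation at 30 °C; 1 = growth at the plate median or of vehicle wells; lower values mean less growth of the strain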
Conditions: growth OD

Measured: normalized growth

O=C(COC(=O)c1ccccc1Nc1ccccc1)c1ccc(Cl)cc1
inactive: S. cerevisiae deletion strains, locus YAL013W, strain DEP1, hits give low values 0.978 | S. cerevisiae deletion strains, locus YBR229C, strain ROT2, hits give low values 0.99 | S. cerevisiae deletion strains, locus YCL061C, strain MRC1, hits give low values 0.993 | S. cerevisiae deletion strains, locus YDL101C, strain DUN1, hits give low values 0.986 | S. cerevisiae deletion strains, locus YDR150W, strain NUM1, hits give low values 0.9 | S. cerevisiae deletion strains, locus YEL061C, strain CIN8, hits give low values 0.993 | S. cerevisiae deletion strains, locus YGR078C, strain PAC10, hits give low values 0.982 | S. cerevisiae deletion strains, locus YGR229C, strain SMI1, hits give low values 0.98 | S. cerevisiae deletion strains, locus YHR030C, strain SLT2, hits give low values 1.01 | S. cerevisiae deletion strains, locus YHR087W, strain rtc3, hits give low values 0.974 | S. cerevisiae deletion strains, locus YJL187C, strain SWE1, hits give low values 0.997 | S. cerevisiae deletion strains, locus YJR043C, strain POL32, hits give low values 0.98 | S. cerevisiae deletion strains, locus YJR075W, strain HOC1, hits give low values 1 | S. cerevisiae deletion strains, locus YKL190W, strain CNB1, hits give low values 0.988 | S. cerevisiae deletion strains, locus YLR039C, strain RIC1, hits give low values 0.944 | S. cerevisiae deletion strains, locus YLR058C, strain SHM2 (second series), hits give low values 0.992 | S. cerevisiae deletion strains, locus YLR085C, strain ARP6, hits give low values 1.02 | S. cerevisiae deletion strains, locus YLR262C, strain YPT6, hits give low values 0.987 | S. cerevisiae deletion strains, locus YML094W, strain GIM5, hits give low values 0.956 | S. cerevisiae deletion strains, locus YMR219W, strain ESC1, hits give low values 0.988 | S. cerevisiae deletion strains, locus YMR263W, strain SAP30, hits give low values 0.927 | S. cerevisiae deletion strains, locus YMR307W, strain GAS1, hits give low values 0.987 | S. cerevisiae deletion strains, locus YNL153C, strain GIM3, hits give low values 0.993 | S. cerevisiae deletion strains, locus YNL298W, strain CLA4 (second series), hits give low values 1 | S. cerevisiae deletion strains, locus YNL322C, strain KRE1, hits give low values 0.966 | S. cerevisiae deletion strains, locus YNR030W, strain Alg12, hits give low values 0.99 | S. cerevisiae deletion strains, locus YOL006C, strain TOP1, hits give low values 0.964 | S. cerevisiae deletion strains, locus YPL055C, strain LGE1, hits give low values 0.921 | S. cerevisiae deletion strains, locus YPL241C, strain CIN2, hits give low values 0.9 | S. cerevisiae deletion strains, locus YPR135W, strain CTF4, hits give low values 1.01 | S. cerevisiae strains, strain wild type, hits give low values 0.985
